Laboratory results published in PubChem BioAssay (NCI).
The panel holds about 83,000 compounds, 20% with a hit somewhere; the sample as a whole holds those more often.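 Compound tested at a single concentration for 48 hours in 96-well plates; a percent growth value below 10 was scored as active.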 Unmarked numbers belong to inactive results. Calls of active or inactive are those of the source.

How the values were obtained:
Experiment in all cases: NCI-60 one-dose screen, 48 h (100 = growth as untreated, 0 = no growth, -100 = all killed)
Conditions in all cases: 10 µM unless noted
NCI-H23 lung = tested on: NCI-H23 lung
HOP-62 NSCLC = tested on: HOP-62 NSCLC
NCI-H460 lung = tested on: NCI-H460 lung
HOP-92 NSCLC = tested on: HOP-92 NSCLC
NCI-H522 lung = tested on: NCI-H522 lung
A549/ATCC NSCLC = tested on: A549/ATCC NSCLC
786-0 renal = tested on: 786-0 renal
DU-145 prostate = tested on: DU-145 prostate
K-562 leukemia = tested on: K-562 leukemia
MALME-3M melanoma = tested on: MALME-3M melanoma
MDA-MB-231 breast = tested on: MDA-MB-231 breast
RXF 393 renal = tested on: RXF 393 renal
SF-268 CNS = tested on: SF-268 CNS
SF-295 CNS = tested on: SF-295 CNS
SF-539 CNS = tested on: SF-539 CNS
UACC-257 melanoma = tested on: UACC-257 melanoma
M14 melanoma = tested on: M14 melanoma
HCT-15 colon = tested on: HCT-15 colon
COLO 205 colon = tested on: COLO 205 colon

| SMILES | growth (NCI-H23 lung) | growth (HOP-62 NSCLC) | growth (NCI-H460 lung) | growth (HOP-92 NSCLC) | growth (NCI-H522 lung) | growth (A549/ATCC NSCLC) | growth (786-0 renal) | growth (DU-145 prostate) | growth (K-562 leukemia) | growth (MALME-3M melanoma) | growth (MDA-MB-231 breast) | growth (RXF 393 renal) | growth (SF-268 CNS) | growth (SF-295 CNS) | growth (SF-539 CNS) | growth (UACC-257 melanoma) | growth (M14 melanoma) | growth (HCT-15 colon) | growth (COLO 205 colon) |
| --- | --- | --- | --- | --- | --- | --- | --- | --- | --- | --- | --- | --- | --- | --- | --- | --- | --- | --- | --- |
| COc1cc(/C=C/C(=O)c2ccc(Cl)cc2)cc(CN2CCCCC2)c1O | 92.6% | 94.7% | 94.3% | 75.5% | 77.2% | 94.6% | 91.6% | 103% | 70.4% | 82.2% | 83.2% | 97.6% | 91.1% | 97.9% | 92.1% | 92.3% | 91.4% | 69.8% |  |
| CNCCNc1nc2ccccc2c2c(=O)c3cc(OC)ccc3sc12 | 69.6% | 41.2% | -72.2% (active) | 23.9% | 9.6% (active) | 24.6% | 10.7% | -25.6% (active) | -34% (active) | 67.1% | 1.79% (active) | 42.4% | 38.7% | 87.3% | 60% | 73.1% | -62.5% (active) | -31.8% (active) |  |
| O=c1oc2ccc(-c3ccc(F)cc3F)cc2c(=O)n1-c1cccc(C(F)(F)F)c1 | 1.75% (active) | 3.5% (active) | 4.14% (active) | -26.6% (active) | -10.7% (active) | 7.26% (active) | 0.874% (active) | 20.1% | 10.9% | -24% (active) | -16% (active) | -8.07% (active) | 12.7% | -0.824% (active) | 9.91% (active) | -14.2% (active) | 18.3% | 13% | 17.9% |
| COC(=O)c1c2c(c(C)[n+]([O-])c1C)C(=O)C(NCc1ccc(Br)cc1)=CC2=O | 11% | 31.4% | 3.51% (active) | 78.1% | 42.8% | 18.2% | 48.8% | 53.3% | 32% | -70.1% (active) | 4.21% (active) | 41.4% | 16.2% | 19.3% | 8.36% (active) | -52.3% (active) | 4.19% (active) | 7.94% (active) |  |
| COc1ccc(C2=C(c3cccc(OC)c3)C(=O)c3ccc(C)nc3C2=O)cc1 | 37.5% | 34.4% | 13.4% | 80% | 40.9% | 40.8% | 67.8% | 54.3% | 19.9% | 52.4% | 29.4% | 33.3% | 48% | 56.2% | 43% | 67.8% | 42% | 18.6% |  |
| COc1ccc(-c2nsc3c2NC(=O)CC3c2cccc(OC)c2)cc1 (stereo not drawn) | 43.3% | 39.1% | 17.6% | 49.9% | 25.5% | 37.1% | 49.6% | 13.7% | 18.9% | 41.5% | 73.3% | 16.8% | 62.3% | 15.5% | 13% | 74.7% | 28.6% | 26.4% | -11.7% (active) |
| O=S1(=O)N(Cc2ccccc2)[C@@H](Cc2ccccc2)[C@H](O)[C@H](O)[C@H](Cc2ccccc2)N1Cc1ccccc1 | 1.32% (active) | 18.4% | -44.8% (active) | 4.2% (active) | 9.21% (active) | 6.12% (active) | -1.43% (active) | -23.4% (active) | 3.12% (active) | -14.2% (active) | -7.98% (active) | -40.8% (active) | 25.3% | -11.2% (active) | -5.16% (active) | -22.1% (active) | -2.4% (active) | 3.16% (active) | -0.273% (active) |
| CC[C@]1(O)C[C@@H]2CN(CCc3c([nH]c4ccccc34)[C@@](C(=O)OC)(c3cc4c(cc3OC)N(C)[C@H]3[C@@](O)(C(=O)OC)[C@H](OC(=O)CCCBr)[C@]5(CC)C=CCN6CC[C@]43[C@@H]65)C2)C1 | 33.1% | 29.2% | 5.85% (active) | -0.264% (active) | -27% (active) | 15.2% | 10.4% | 5.82% (active) | 8.93% (active) | 39.4% | -16.5% (active) | 34.2% | 21.2% | 8.8% (active) | -10.4% (active) | 62% | -11% (active) | 10.5% | -53.2% (active) |
| COc1ccc(N(C)c2nc(N)nc3sc4c(c23)CCCC4)cc1 | 19.3% | 28.3% | 3.58% (active) | 36.5% | -13.7% (active) | 15.4% | 26.4% | 0.729% (active) | 7.85% (active) | 50.1% | 25.5% | 46.6% | 30% | 14.5% | -6.54% (active) | 39% | 1.13% (active) | 4.87% (active) | -60.3% (active) |
| COC(=O)/C(=C\c1c(C)[nH]c2ccccc12)S(=O)(=O)c1ccccc1 | 18.6% | 29.8% | -7.04% (active) | 21.5% | 31.9% | 23.7% | 48% | -53.4% (active) | 14.4% | 45.8% | 90% |  | 2.87% (active) | 16.6% | -24.3% (active) | 29.4% | 33.7% | 23.8% | 31.8% |
| COc1ccc(C(O)(CCC(C)C)C(CN2CCOCC2)c2ccc(Cl)cc2)cc1 (stereo not drawn) | 74.6% | 63.6% | 86.8% | 77.8% | -16.9% (active) | 62.4% | 73.3% | 73.8% | 15.3% | 39.2% | 68.5% | 88.3% | 80.2% |  | 64.7% | 69.4% | 37.1% | 35.6% | 76.4% |
| CC(=O)c1ccc(Cc2ccc(C(C)=O)s2)s1 | 103% | 104% | 94.3% | 102% | 95.8% | 105% | 102% | 113% | 94.1% | 106% | 99.8% | 104% | 101% | 114% | 94.1% | 111% | 107% | 99% | 119% |
| CCCCN1CCN(c2ccc3nc(-c4ccc5nc(-c6ccc(OC)c(OC)c6)[nH]c5c4)[nH]c3c2)CC1 | -66.1% (active) | -1.2% (active) | -35% (active) | 60.7% | -36.8% (active) | 28.4% | -85.9% (active) | 2.42% (active) | -15.5% (active) | -62.3% (active) | -38.1% (active) | -98.5% (active) | 20.7% | 10.6% | -81.9% (active) | -3.47% (active) | -52.5% (active) | 46.1% |  |
| COc1cc(C2C3=C(COC3=O)N(CCO)c3cc4c(cc32)OCCO4)cc(OC)c1O (stereo not drawn) | 35.8% | 32.9% | -3.84% (active) | 85.3% | -23.4% (active) | 52.8% | 19.8% | -8.77% (active) | 12.5% | 64.7% | 27.7% | -45.7% (active) | 46% | 2.74% (active) | -31.2% (active) | 46.2% | -22.4% (active) | 49.4% | 18.2% |
| CCCCCCc1cc2cc(-c3csc(/C=C/c4ccccc4)n3)c(=O)oc2cc1O | 54.5% | 34.9% | 17.7% | -3.21% (active) | -30.7% (active) | 28.7% | 30.1% | 53.3% | -25.8% (active) | -79.9% (active) | -8.21% (active) | -9.75% (active) | 17% | -55% (active) | -77.3% (active) | -78.3% (active) | -58.3% (active) | 18.9% | -93.5% (active) |
